Of roughly 7,900 targets only a part is listed; those with a hit were picked by preference. About 0.6% of all pairs of compound and target were hits.

Sequence of UniProt Q14689 (Q14689 whole entry, looked up): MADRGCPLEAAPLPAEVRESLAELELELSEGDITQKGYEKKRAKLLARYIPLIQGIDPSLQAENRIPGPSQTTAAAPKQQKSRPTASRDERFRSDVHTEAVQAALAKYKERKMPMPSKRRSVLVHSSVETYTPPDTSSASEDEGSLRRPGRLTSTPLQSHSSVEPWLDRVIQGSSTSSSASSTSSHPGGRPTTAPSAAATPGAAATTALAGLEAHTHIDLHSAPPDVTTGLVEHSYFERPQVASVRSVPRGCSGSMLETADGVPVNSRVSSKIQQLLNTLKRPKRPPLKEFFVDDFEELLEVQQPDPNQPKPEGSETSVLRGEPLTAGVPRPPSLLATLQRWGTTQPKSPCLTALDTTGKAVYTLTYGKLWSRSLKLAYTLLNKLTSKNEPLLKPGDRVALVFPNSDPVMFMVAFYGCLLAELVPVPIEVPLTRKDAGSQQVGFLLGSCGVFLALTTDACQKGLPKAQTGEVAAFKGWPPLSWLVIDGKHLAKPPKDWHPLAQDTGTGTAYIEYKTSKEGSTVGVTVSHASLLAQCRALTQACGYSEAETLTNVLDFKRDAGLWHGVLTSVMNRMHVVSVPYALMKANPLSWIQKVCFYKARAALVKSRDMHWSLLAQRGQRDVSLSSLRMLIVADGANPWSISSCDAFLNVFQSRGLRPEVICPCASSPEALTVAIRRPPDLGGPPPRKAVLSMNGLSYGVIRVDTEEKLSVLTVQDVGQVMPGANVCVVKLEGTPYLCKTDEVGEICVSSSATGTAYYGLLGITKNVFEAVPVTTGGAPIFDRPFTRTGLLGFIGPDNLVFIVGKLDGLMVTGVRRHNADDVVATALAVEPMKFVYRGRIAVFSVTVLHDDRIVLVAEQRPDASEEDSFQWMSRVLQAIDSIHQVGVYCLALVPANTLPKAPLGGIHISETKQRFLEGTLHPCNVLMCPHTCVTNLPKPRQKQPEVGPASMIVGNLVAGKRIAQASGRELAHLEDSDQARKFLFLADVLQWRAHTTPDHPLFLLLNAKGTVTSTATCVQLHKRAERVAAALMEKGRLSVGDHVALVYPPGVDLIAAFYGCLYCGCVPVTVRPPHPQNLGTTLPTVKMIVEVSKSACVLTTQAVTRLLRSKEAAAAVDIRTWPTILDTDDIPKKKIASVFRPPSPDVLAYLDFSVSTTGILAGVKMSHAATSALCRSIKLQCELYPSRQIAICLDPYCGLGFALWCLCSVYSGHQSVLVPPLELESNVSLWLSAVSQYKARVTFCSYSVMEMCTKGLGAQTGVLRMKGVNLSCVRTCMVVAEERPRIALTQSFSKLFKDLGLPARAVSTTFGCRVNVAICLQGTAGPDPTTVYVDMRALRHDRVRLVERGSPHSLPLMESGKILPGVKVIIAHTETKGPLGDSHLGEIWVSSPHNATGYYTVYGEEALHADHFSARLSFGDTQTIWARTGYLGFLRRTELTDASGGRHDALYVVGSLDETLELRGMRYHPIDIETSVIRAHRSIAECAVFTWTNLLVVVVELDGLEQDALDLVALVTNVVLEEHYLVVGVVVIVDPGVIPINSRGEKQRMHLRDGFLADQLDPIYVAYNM
Sequence of UniProt Q96KP1 (Q96KP1 whole entry, looked up): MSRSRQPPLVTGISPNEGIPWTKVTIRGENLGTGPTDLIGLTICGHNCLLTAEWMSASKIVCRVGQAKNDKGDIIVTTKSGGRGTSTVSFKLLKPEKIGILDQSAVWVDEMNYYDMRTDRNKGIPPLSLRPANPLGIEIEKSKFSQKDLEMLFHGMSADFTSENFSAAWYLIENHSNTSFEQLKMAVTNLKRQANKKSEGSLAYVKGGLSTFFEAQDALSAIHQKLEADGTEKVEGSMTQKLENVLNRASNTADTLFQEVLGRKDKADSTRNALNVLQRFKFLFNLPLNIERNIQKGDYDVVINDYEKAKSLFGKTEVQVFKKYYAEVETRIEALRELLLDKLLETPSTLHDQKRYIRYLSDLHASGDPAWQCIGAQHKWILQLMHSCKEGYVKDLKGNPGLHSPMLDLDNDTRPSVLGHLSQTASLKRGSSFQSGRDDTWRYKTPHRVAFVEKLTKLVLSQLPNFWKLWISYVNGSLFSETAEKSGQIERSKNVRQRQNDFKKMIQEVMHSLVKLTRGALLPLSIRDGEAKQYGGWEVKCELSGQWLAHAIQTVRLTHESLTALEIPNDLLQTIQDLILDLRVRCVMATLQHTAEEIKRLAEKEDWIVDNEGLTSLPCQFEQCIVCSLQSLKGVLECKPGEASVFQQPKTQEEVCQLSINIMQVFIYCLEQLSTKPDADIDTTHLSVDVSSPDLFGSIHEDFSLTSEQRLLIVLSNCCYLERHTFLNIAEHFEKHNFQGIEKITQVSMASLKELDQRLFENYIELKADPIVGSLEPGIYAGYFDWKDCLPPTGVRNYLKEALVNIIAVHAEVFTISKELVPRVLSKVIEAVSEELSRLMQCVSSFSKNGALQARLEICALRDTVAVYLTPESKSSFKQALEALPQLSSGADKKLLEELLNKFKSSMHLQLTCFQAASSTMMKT
Sequence of UniProt P24534 (P24534 whole entry, looked up): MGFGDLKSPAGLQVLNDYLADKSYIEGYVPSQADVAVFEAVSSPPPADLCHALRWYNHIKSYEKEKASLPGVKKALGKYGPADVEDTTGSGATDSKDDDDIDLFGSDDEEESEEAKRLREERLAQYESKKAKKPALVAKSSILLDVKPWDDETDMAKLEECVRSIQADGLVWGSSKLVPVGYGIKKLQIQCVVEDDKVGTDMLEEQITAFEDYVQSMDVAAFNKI
Sequence of UniProt Q16254 (Q16254 whole entry, looked up): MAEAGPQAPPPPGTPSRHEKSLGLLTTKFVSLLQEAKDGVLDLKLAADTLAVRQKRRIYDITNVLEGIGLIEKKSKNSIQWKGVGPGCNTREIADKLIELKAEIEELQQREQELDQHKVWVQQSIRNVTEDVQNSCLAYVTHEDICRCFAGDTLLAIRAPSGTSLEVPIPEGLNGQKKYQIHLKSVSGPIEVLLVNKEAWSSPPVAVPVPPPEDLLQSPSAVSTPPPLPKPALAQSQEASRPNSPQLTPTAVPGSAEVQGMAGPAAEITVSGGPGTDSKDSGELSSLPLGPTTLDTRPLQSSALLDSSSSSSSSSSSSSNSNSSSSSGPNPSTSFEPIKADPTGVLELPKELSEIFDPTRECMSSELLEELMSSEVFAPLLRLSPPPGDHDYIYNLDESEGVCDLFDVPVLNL
Sequence of UniProt Q13409 (Q13409 whole entry, looked up): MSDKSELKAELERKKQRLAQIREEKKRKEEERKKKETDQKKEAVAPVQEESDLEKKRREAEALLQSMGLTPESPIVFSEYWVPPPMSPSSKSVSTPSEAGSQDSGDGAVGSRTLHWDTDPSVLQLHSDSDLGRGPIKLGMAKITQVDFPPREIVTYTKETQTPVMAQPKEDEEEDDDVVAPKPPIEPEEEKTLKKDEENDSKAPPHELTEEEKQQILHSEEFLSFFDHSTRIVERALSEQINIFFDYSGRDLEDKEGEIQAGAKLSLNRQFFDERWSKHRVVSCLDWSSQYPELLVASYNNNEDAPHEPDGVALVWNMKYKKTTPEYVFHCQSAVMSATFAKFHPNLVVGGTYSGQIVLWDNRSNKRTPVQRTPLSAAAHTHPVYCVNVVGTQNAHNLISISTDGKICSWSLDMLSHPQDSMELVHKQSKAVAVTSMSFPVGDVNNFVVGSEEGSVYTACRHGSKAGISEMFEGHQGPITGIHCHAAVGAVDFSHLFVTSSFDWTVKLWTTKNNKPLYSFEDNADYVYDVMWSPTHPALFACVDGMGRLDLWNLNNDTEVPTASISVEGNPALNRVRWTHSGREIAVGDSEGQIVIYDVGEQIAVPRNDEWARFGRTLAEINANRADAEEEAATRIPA
Sequence of UniProt Q6V1X1 (Q6V1X1 whole entry, looked up): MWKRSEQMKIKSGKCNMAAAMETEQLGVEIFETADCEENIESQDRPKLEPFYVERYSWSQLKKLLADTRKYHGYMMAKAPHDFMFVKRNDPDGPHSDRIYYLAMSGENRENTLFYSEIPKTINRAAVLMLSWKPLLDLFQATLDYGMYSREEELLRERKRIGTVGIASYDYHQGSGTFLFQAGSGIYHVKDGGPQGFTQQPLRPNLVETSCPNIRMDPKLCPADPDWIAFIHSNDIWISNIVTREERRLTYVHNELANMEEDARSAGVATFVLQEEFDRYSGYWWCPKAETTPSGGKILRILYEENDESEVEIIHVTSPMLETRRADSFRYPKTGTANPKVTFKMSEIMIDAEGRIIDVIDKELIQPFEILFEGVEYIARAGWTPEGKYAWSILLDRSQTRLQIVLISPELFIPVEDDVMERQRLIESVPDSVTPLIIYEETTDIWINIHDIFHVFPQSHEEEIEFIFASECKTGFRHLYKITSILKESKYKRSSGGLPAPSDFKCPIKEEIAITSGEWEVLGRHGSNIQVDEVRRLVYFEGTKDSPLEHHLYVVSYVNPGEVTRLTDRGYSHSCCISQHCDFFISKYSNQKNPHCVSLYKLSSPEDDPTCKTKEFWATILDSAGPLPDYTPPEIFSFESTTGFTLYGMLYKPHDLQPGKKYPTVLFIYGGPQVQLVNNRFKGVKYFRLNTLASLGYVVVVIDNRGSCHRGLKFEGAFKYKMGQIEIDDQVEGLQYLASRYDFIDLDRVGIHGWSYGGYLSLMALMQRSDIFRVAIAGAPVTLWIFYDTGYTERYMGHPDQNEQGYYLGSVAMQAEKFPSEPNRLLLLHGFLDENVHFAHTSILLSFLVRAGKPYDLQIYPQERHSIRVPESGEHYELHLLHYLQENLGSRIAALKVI
Sequence of UniProt P07711 (P07711 whole entry, looked up): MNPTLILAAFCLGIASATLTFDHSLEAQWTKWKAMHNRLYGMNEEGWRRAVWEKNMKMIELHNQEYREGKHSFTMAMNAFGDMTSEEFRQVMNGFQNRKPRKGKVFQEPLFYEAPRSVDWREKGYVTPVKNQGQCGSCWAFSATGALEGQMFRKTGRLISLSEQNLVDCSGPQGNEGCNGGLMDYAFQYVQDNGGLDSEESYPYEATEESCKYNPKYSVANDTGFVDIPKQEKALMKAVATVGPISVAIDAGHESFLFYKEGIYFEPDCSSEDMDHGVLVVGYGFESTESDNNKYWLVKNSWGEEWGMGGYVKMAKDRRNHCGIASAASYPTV

Compound in this assay: Cc1ccc(C(=O)N(CCCN)[C@@H](c2nc3cc(Cl)ccc3c(=O)n2Cc2ccccc2)C(C)C)cc1 [ispinesib]
Briefly: log2 fold change, soluble protein after heating vs DMSO (PISA); higher = thermal stabilisation; K562 cells, 10 uM, 30 min; active = over 0.2 and 3.5 SD of the protein, either way, in both replicates (recomputed). The gist of the method:
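Quantification of soluble protein used TMTpro 16plex LC-MS/MS, with channel sums equalised. Samples were the supernatant after 21,000xg for 90 min of pooled aliquots from K562 cells (2×10^6 cells/mL) treated with 10 μM compound for 30 min, heated for 3 min over 48°C-58°C, and extracted in PBS with 0.5% NP-40 at 4°C. Values, from duplicates, describe thermal stability against control samples on a log2 fold-change scale.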
For DDX39A (UniProt O00148), the log2 fold change is -0.064 (inactive).
As to DCAF10 (UniProt Q5QP82), the log2 fold change is -0.059 (inactive).
In the case of EDC4 (UniProt Q6P2E9), the log2 fold change is -0.031 (inactive).
With EHD2 (UniProt Q9NZN4), the log2 fold change is -0.007 (inactive).
Turning to ETNK1 (UniProt Q9HBU6), the log2 fold change is 0.059 (inactive).
DDX4 (UniProt Q9NQI0): the log2 fold change was -0.529 (inactive).
For E2F4 (UniProt Q16254) the value was -0.103 (inactive); for EFL1 (UniProt Q7Z2Z2), -0.018 (inactive).
For EXTL2 (UniProt Q9UBQ6), the log2 fold change was 0.108 (inactive).
As for ECPAS (UniProt Q5VYK3), the log2 fold change was -0.016 (inactive).
As to EEF1AKNMT (UniProt Q8N6R0), the log2 fold change was -0.072 (inactive).
As to DNAJC1 (UniProt Q96KC8), the log2 fold change was -0.356 (active).
Regarding DHX40 (UniProt Q8IX18), the log2 fold change was -0.215 (inactive).
In the case of ERLIN2 (UniProt O94905), the log2 fold change is -0.251 (active).
As to EED, A0A5F9ZI63, the log2 fold change is 0.019 (inactive).
Then FAM118A (UniProt Q9NWS6), with 0.034 (inactive); and CTNNB1 (UniProt P35222), with 0.078 (inactive); and EXOC8 (UniProt Q8IYI6), with -0.364 (active).
Then DDX5 (UniProt P17844), with 0.052 (inactive); and CTSB (UniProt P07858), with -0.403 (active).
For FAM160B1 (UniProt Q5W0V3) the value was -0.125 (inactive).
As to DNAAF2 (UniProt Q9NVR5), the log2 fold change is 0.032 (inactive).
Then DYNC1I2 isoform 5 (UniProt Q13409), with 0.028 (inactive); and CTSL (UniProt P07711), with -0.199 (inactive); and CWC27 (UniProt Q6UX04), with -0.017 (inactive).
In the case of EEF1B2 (UniProt P24534), the log2 fold change was -0.024 (inactive).
As for DCUN1D1 (UniProt Q96GG9), the log2 fold change was 0.036 (inactive).
Consider CUEDC2 (UniProt Q9H467), for which the log2 fold change was 0.024 (inactive).
For CUX1 isoform 3 (UniProt P39880), the log2 fold change was -0.101 (inactive).
EXOC2 (UniProt Q96KP1): the log2 fold change is -0.394 (active).
As for DIP2A (UniProt Q14689), the log2 fold change is 0.01 (inactive).
Then DHCR24 (UniProt Q15392), with -0.053 (inactive); and DBN1 isoform 3 (UniProt Q16643), with 0.071 (inactive).
With DPP8 (UniProt Q6V1X1), the log2 fold change was 0.019 (inactive).
For DDB1 (UniProt Q16531) the value was 0.009 (inactive); for FAM50A (UniProt Q14320), 0.095 (inactive).

Source of the values: the supplement of paper PMC10849652.
